Experimental data as given in PubChem BioAssay AID602449 (Sanford-Burnham Center for Chemical Genomics, 2012).
About 5,000 (1.4%) of roughly 360,000 compounds were called active. The entries come from a sample that favours actives as a whole. A number with no mark means an inactive call.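 Rule for the calls: active = inhibition of 50% or more, scaled per plate between neutral and stimulator controls; inactive = the rest.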

Test: blockers of Ca2+-induced mitochondrial swelling – biochemical, isolated mouse mitochondria, absorbance, primary screen (AID 602449);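 note: 0% = DMSO wells given calcium and 100% = 1 mM EGTA wells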
Conditions: 30 min, at 10 µM, stronger effect = higher value

Row | SMILES | inhibition
1 | CC(=O)c1cccc(OCc2cc(C(=O)NC(C)Cc3cccnc3)no2)c1 (stereo unspecified) | 0%
2 | CCCNC(=O)CN(Cc1ccccc1F)S(=O)(=O)c1ccc(C)cc1 | 1.8%
3 | COc1ccc(OC)c(S(=O)(=O)N(C)CC(=O)N2CCN(c3ccccc3)CC2)c1 | -2.8%
4 | O=C(CCN1C(=O)C2CCCCC2C1=O)Nc1ccc(OC(F)F)cc1 (stereo unspecified) | -2%
5 | COc1ccc(S(=O)(=O)Nc2ccc3oc(C)c(C(C)=O)c3c2)cc1 | 93.4% (active)
6 | Cc1ccc(Nc2c(F)c(F)c(F)c(F)c2C(=O)O)c(C)c1 | -0.7%
7 | O=C(Nc1ccc(Cl)c(Cl)c1)N1CC=C(c2ccccc2)CC1 | 12.4%
8 | COc1ccc(Br)cc1C(=O)Nc1cccc(C)c1C | -1.2%
9 | CCOC(=O)c1cc(NC(=O)c2cccnc2)ccn1 | -0.2%
10 | Cc1ccc2c(c1)C1CN(C)CCC1N2S(=O)(=O)c1ccc(Oc2ccc([N+](=O)[O-])cc2)cc1 (stereo unspecified) | 83.1% (active)
11 | COC(=O)c1sccc1NS(=O)(=O)c1ccc(F)cc1F | 1.6%
12 | O=C(OC1CCOC1=O)c1cccc(S(=O)(=O)Nc2ccc(F)cc2)c1 (stereo unspecified) | 2.8%
13 | Cc1ccc(C(=O)N/C(=C/c2cccnc2)C(=O)O)cc1 | 0.9%
14 | CC1=NC2(CCCc3c2no[n+]3[O-])N(O)C1(C)C (stereo unspecified) | 0.8%
15 | COCc1nnc(NC(=O)CS(=O)(=O)Cc2ccccc2)s1 | 0.4%
16 | Cc1ccc(CNC(=O)[C@@H](NC(=O)Cc2ccccc2)C(C)C)cc1 | 0.5%
17 | CC(C)(C)c1ccc(CCC2OCC(CN3CCOCC3)O2)cc1 (stereo unspecified) | 3.3%
18 | CCC(C)(C)NC(=O)CN(C(=O)CCC(=O)Nc1nccs1)c1ccc2c(c1)OCO2 | 0.4%
19 | COc1ccccc1C1C(C#N)=C(N)Oc2c1c(-c1ccccc1)nn2-c1ccccc1 (stereo unspecified) | 43.7%
20 | O=C(c1ccc(Br)o1)N(c1ccccn1)C1CCCCC1 | 8.3%
21 | Cc1cc(C)cc(NC(=S)NCc2ccc(F)cc2)c1 | 50.1% (active)

Row | SMILES | inhibition
22 | O=C(N/N=C\c1cc(Br)c(Br)o1)C1COc2ccccc2O1 (stereo unspecified) | 3.3%
23 | CC/C(=N\NC(=O)c1ccccc1Cl)c1ccc(Br)s1 | -0.9%
24 | COc1cc(NC(=S)NCc2ccco2)c(OC)cc1Cl | 1.7%
25 | O=C(c1ccncc1)N1CCN(S(=O)(=O)c2cc(C(F)(F)F)cc(C(F)(F)F)c2)CC1 | 106% (active)
26 | CC(=O)N1CCC(N(C(=O)Nc2ccc(Cl)cc2)C(C)C)CC1 | 2.8%
27 | Cc1cc(C)c(SCCc2ccncc2)c(C)c1 | 90.9% (active)
28 | CCOc1ccc(NC(=O)c2ccc(NC(=O)COC(=O)c3ccc(NC(=O)CC#N)cc3)cc2)cc1 | 0.5%
29 | CC(=O)Nc1nc2c(s1)C(=O)NCC(C)(C)C2 | 0%
30 | O=C(NNc1ccccc1Cl)C(O)(c1cccc(C(F)(F)F)c1)c1cccc(C(F)(F)F)c1 | 90% (active)
31 | CCc1ccc(Nc2n[n+](-c3ccccc3)c(-c3cccc(Cl)c3Cl)s2)cc1 | 57.1% (active)
32 | Cc1ccc(C(=O)NCC(=O)NCc2cc(=O)n(C)c(=O)n2C)cc1 | -1.3%
33 | COc1ccc(CC(=O)Nc2ccccc2NC(=O)c2ccco2)cc1OC | 2.5%
34 | COc1cc(C(C(=O)NC2CCCC2)N(C(=O)c2ccco2)c2ccccc2C(C)=O)cc(OC)c1OC (stereo unspecified) | -1.2%
35 | OC(COc1ccc(CN2CCSCC2)cc1)CN1CCCCC1 (stereo unspecified) | 1.1%
36 | CN(C)C(CNC(=O)CCCOc1ccccc1)c1ccco1 (stereo unspecified) | 1%
37 | FC(F)Oc1ccc(NC(=S)NCc2ccco2)cc1Cl | 86.1% (active)
38 | Cc1cccc(NS(=O)(=O)c2ccc([N+](=O)[O-])cc2)n1 | 0.2%
39 | O=C(Nc1cccc(S(=O)(=O)NC2=NCCC2)c1)c1ccc(F)cc1F | -0.6%
40 | CC(=O)c1c(C)[nH]c(C(=O)Nc2cc(S(=O)(=O)N(C)C)ccc2C)c1C | -1.8%
41 | COc1ccc(S(=O)(=O)NCCCCOc2ccc(Cl)cc2)cc1 | 98.5% (active)
42 | CC/C(=N\NC(=S)NC(C)C)c1ccc(OC(F)F)cc1 | 1.8%

Row | SMILES | inhibition
43 | CCOc1ccc(N2C(=O)/C(=C/c3ccc(C)o3)N(C)C2=S)cc1 | 4.3%
44 | O=C(Nc1ccc(C2CC2(Cl)Cl)cc1)c1cccc([N+](=O)[O-])c1 (stereo unspecified) | 77.1% (active)
45 | Clc1ncn(CCOc2ccccc2)c1Cl | -3.1%
46 | COc1cccc(NC(=O)CSc2nnc(Cc3ccc(OC)c(OC)c3)o2)c1 | -0.5%
47 | COc1cc(Br)c(-c2sc(Nc3ccccc3)n[n+]2-c2ccccc2)cc1OC | 1.6%
48 | O=C(O)CCCC(=O)Nc1ccc(Oc2cccc(C(F)(F)F)c2)nc1 | 0.9%
49 | NS(=O)(=O)c1ccc2nc(NC(=O)C3=COCCO3)sc2c1 | -0.6%
50 | COc1ccc(C2=NS(=O)(=O)N(C)C(C(=O)NC(C)c3ccccc3)=C2)cc1 (stereo unspecified) | -1.4%
51 | Cc1c(Cl)cccc1NC(=O)NCCCN1CCCC1=O | -0.1%
52 | COC(=O)[C@@H](Cc1ccccc1)NC(=O)NCCc1ccccc1 | 0.6%
53 | Cc1cc(C)c(NC(=O)CS(=O)CC(=O)Nc2cccnc2)c(C)c1 (stereo unspecified) | -1.4%
54 | Cc1ccc2c(c1)C1CN(C)CCC1N2C(=O)c1ccccc1NS(=O)(=O)c1ccc(F)cc1C (stereo unspecified) | -0.2%
55 | Cc1cc(C(=O)COC(=O)C2CC2)c(C)n1-c1ccc(F)cc1 | 0.2%
56 | CCc1nc2c(OCc3cccc(OC)c3)cccn2c1N(C)C(=O)C(C)C | -1.6%
57 | COc1ccc(N(C)S(=O)(=O)c2ccc3c(c2)CC(C)N3C(=O)C2CC2)c(OC)c1 (stereo unspecified) | 0.9%
58 | CC(C)C[C@H]1CN([C@@H](CC(C)C)CN2CCC[C@@H]2CN2C(=O)C(=O)NC[C@@H]2Cc2ccccc2)C(=O)C(=O)N1CCc1ccccc1 | 1.7%
59 | COC(=O)c1cccc(-n2[nH]nnc2=S)c1 | 0.4%
60 | O=C(N/N=C/c1ccc(O)c(O)c1)C1c2ccccc2Oc2ccccc21 | 104% (active)
61 | COc1ccc2oc(C(=O)N(CC(C)C)C3CCS(=O)(=O)C3)c(C)c2c1 (stereo unspecified) | -1.1%
